Experimental data taken from PubChem BioAssay (NCATS).
Inconclusive results are not listed. A number with no mark means an inactive call. The source made the active and inactive calls. Calls follow the shape of the dose curve; as a rule, active = well fitted cell-killing curve with a large enough effect; inconclusive = small, poorly fitted or top-dose-only effect; inactive = flat fitted curve, though single readings scatter.

assay: Quantitative highthroughput screen to assess conditional lethalithy of NOMO1 cells grown in RPMI1640 with untreated serum (RPMI+s) (AID 1963876); details: NOMO1 AML cells in RPMI+serum, CellTiter-Glo viability, 48 h; series mostly up to 45.8 µM; viability: at the top concentration; also: nearly all actives have a fitted effect of over 35% in size;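 as to viability: 100% = DMSO wells and 0% = empty wells without cells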
Method in brief: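 Each medium arm—HPLM with 10% dialyzed FBS, or RPMI1640 with 5 mM glucose and 10% untreated or dialyzed FBS—was screened against an 11-point, 3-fold compound titration for 48 h at 37 °C, with CellTiter-Glo luminescence as endpoint.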
Potency is read from the fitted curve at half-maximal effect.

Compound | viability [%] | Potency
COc1cccc(N(C)C(=S)Oc2ccc3c(c2)CCCC3)n1 | 113 | 
CCCCC(C=O)NC(=O)C(CC(C)C)NC(=O)OCc1ccccc1 (stereo not drawn) | 103 | 
Fc1ccc(C(c2ccc(F)cc2)N2CCN(CC=Cc3ccccc3)CC2)cc1 | 102 | 
Cc1nn(C)c2c1C(c1ccc(C(F)(F)F)cc1)C(C#N)=C(N)O2 (stereo not drawn) | 88.6 | 
CCCCCCCCCCCCCCCC(=O)OC[C@@H](NC(=O)C(Cl)Cl)[C@H](O)c1ccc([N+](=O)[O-])cc1 | 102 | 
COc1cc(C=CC(=O)CC(=O)C=Cc2ccc(O)c(OC)c2)ccc1O |  | 38.2 µM (active)
CC(=O)N1CCN(c2ccc(OC[C@H]3CO[C@](Cn4ccnc4)(c4ccc(Cl)cc4Cl)O3)cc2)CC1 | 95.5 | 
Cc1c(-c2cccc3c(CCCOc4cccc5ccccc45)c(C(=O)O)n(Cc4cccnc4)c23)c(COc2ccc(N3CCN([S+](=O)([O-])N(C)C)CC3)cc2)nn1C | 106 | 
C[C@]12C=CC(=O)N[C@@H]1CC[C@H]1[C@H]3CC[C@@H](C(=O)Nc4cc(C(F)(F)F)ccc4C(F)(F)F)[C@@]3(C)CC[C@@H]12 | 92.7 | 
CCC=CC[C@H]1C(=O)CC[C@@H]1CC(=O)OC | 92.2 | 
CS[C@H]1SC[C@@H]2C(=O)N(C)[C@H](C(C)C)C(=O)OC[C@H](NC(=O)c3cnc4ccccc4n3)C(=O)N[C@H](C)C(=O)N(C)[C@@H]1C(=O)N(C)[C@H](C(C)C)C(=O)OC[C@H](NC(=O)c1cnc3ccccc3n1)C(=O)N[C@H](C)C(=O)N2C |  | 0.0209 µM (active)
O=C(C=CC#Cc1cccc(NS(=O)(=O)c2ccccc2)c1)NO |  | 3.72 µM (active)
CC(C)CN(C[C@H](O)[C@H](Cc1ccccc1)NC(=O)O[C@H]1CCOC1)S(=O)(=O)c1ccc(N)cc1 | 100 | 
C[C@@H]1[C@H](C)CC[C@]2(C(=O)O)CC[C@]3(C)C(=CC[C@@H]4[C@@]5(C)C[C@@H](O)[C@H](O)[C@@](C)(CO)[C@H]5CC[C@]43C)[C@@H]12 | 100 | 
O=C(C=Cc1c(C(=O)O)[nH]c2cc(Cl)cc(Cl)c12)Nc1ccccc1 | 94.7 | 
CC1CC2C3CCC4=CC(=O)C=C[C@]4(C)[C@@]3(F)[C@@H](O)C[C@]2(C)[C@@]1(O)C(=O)CO (stereo partly drawn) | 97.7 | 
Nc1ncnc2c1ncn2[C@@H]1O[C@H](CO)C[C@@H]1O | 113 | 

Compound | viability [%] | Potency
Cc1ccc([C@@H]2O[C@H](CO)[C@@H](O)[C@H](O)[C@@H]2O)cc1Cc1ccc(-c2ccc(F)cc2)s1 | 87.7 | 
CC1(C)O[C@@H]2C[C@@H]3[C@H]4C[C@@H](F)C5=CC(=O)C=C[C@]5(C)[C@@]4(F)[C@@H](O)C[C@]3(C)[C@]2(C(=O)CO)O1 | 96.1 | 
CCC(=O)OCC(=O)[C@@]1(OC(=O)CC)[C@@H](C)C[C@@H]2[C@H]3CCC4=CC(=O)C=C[C@]4(C)[C@@]3(F)[C@@H](O)C[C@@]21C |  | 7.43 µM (active)
CCN(CC)CCNC(=O)c1c(C)[nH]c(C=C2C(=O)Nc3ccc(F)cc32)c1C |  | 0.303 µM (active)
CCC(=C(CC)c1ccc(O)cc1)c1ccc(O)cc1 | 95.4 | 
CC(C)c1onc(-c2c(Cl)cccc2Cl)c1COc1ccc(C=Cc2cccc(C(=O)O)c2)c(Cl)c1 | 89.7 | 
O=C(NNC(=O)c1ccc(CNS(=O)(=O)c2ccc(F)c(Cl)c2)cc1)c1ccccc1 | 99.9 | 
CNC[C@@H](O)[C@@H](O)[C@H](O)[C@H](O)CO | 80.3 | 
C[C@H]1C[C@@H]2[C@@H]([C@@H](O)C[C@@]3(C)[C@H]2CC[C@]3(O)C(=O)CO)[C@@]2(C)C=CC(=O)C=C12 | 108 | 
CO[C@H]1/C=C\O[C@@]2(C)Oc3c(C)c(O)c4c(O)c(c(C=NN5CCN(C6CCCC6)CC5)c(O)c4c3C2=O)NC(=O)C(C)=CC=C[C@H](C)[C@H](O)[C@@H](C)[C@@H](O)[C@@H](C)[C@H](OC(C)=O)[C@H]1C |  | 1.66 µM (active)
CC(C=CC1=C(C)CCCC1(C)C)=CC=CC(C)=CC(=O)O | 97.7 | 
C[C@H](CCC(=O)O)[C@H]1CC[C@H]2[C@H]3[C@@H](CC[C@]12C)[C@@]1(C)CC[C@@H](O)C[C@H]1C[C@@H]3O | 78.7 | 
CCCCCCCc1ccc(CCc2cccc(O)c2C(=O)O)cc1 | 88.1 | 
Cc1cccc(C#Cc2ccccc2)n1 | 99.7 | 
C[C@H]1[C@H](NC(=O)C(=NOC(C)(C)C(=O)O)c2csc(N)n2)C(=O)N1S(=O)(=O)O | 109 | 
CC[C@]1(O)C[C@@H]2CN(CCc3c([nH]c4ccccc34)[C@@](C(=O)OC)(c3cc4c(cc3OC)N(C=O)[C@@H]3C45CCN4CC=C[C@](CC)([C@H]45)[C@@H](OC(C)=O)[C@]3(O)C(=O)OC)C2)C1 (stereo partly drawn) | 108 | 
